Our source for the inhibition values is PubChem BioAssay AID1578 (Sanford-Burnham Center for Chemical Genomics, 2009).

Hit rate of the full screen: of about 290,000 compounds, about 3,000 (1%) were called active. No stated cut-off is given here; in the data, active means inhibition mostly above about 36% (no sharp cut-off); inactive means mostly below about 34%. What follows is part of a selection rich in actives, with near analogues and random picks from the rest.

Broadly, the inhibition is the change of the read-out against control, counted positive when it falls.

This experiment is described as follows: NOD1 signaling inhibitors, primary screen, cell-based, luminescence, uHTS (AID 1578).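 Further: HEK-293T reporter cells stimulated with the NOD1 agonist gamma-tri-DAP.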 The conditions noted are these: NOD1-driven NF-kB luciferase reporter cells, at 4 µM, hits give high values. A general note: A reporter such as luciferase makes a cellular process visible.
`c1cncc(-c2nnc3sc(C4CCCCC4)nn23)c1`: the inhibition is -14.1% (inactive).
As for `Cc1ccc(-n2c(C)cc(C3=NNC(=NC4CC4)SC3)c2C)cc1C`, the figure is -21.7% (inactive); as for `CN(C)Cc1ccc(F)cc1Sc1ccc(Cl)cc1Cl`, -13.9% (inactive); as for `Cn1c2ccccc2c(=O)c2ccc(C#CC3(O)CCCCC3)cc21`, 82% (active).
As for `CCOP(=O)(c1ccc(N(C)C)cc1)C(O)c1ccccc1` (stereo not drawn), the figure is -12.2% (inactive); as for `CCC(C)NC(=O)c1ccc2nc(Cc3ccc(OC)cc3)oc2c1` (stereo not drawn), -14.9% (inactive); as for `Cc1cc(OCC(=O)NCCN2CCOCC2)cc(C)c1Br`, -62.5% (inactive).
For the molecule `CC(C)c1ccccc1OCC(=O)Nc1ccc2[nH]ncc2c1`, the inhibition is 47.7% (active).
As for `Cc1nn(Cc2ccc(C(=O)N3CCN(C(=O)c4ccco4)CC3)o2)c(C)c1[N+](=O)[O-]`, the figure is -22.1% (inactive); as for `COc1ccc(-c2nc(CSCC(=O)NC3CCN(Cc4ccccc4)CC3)c(C)o2)cc1OC`, -11.6% (inactive); as for `O=C(COC(=O)CCC(=O)c1ccc(F)cc1)Nc1ccc(N2CCOCC2)cc1`, -6.3% (inactive).
`CC(C)Cc1nc(N2CCN(C(=O)c3ccco3)CC2)c(C#N)c2c1CCC2`: the inhibition is -0.7% (inactive).
For `CCOC(=O)c1c(NC(=O)C(=O)N/N=C/c2ccc(OCC)cc2)sc2c1CCCCC2`, the inhibition was -14.4% (inactive).
Take `C=CCN=C1NN=C(c2ccc3c(c2)OCCO3)CS1`: the inhibition was 67.8% (active).
As for `Cc1ccc(NC(=O)C2CC(=O)n3ncnc3N2)cc1C` (stereo not drawn), the figure is -33.1% (inactive); as for `Cn1nnc2cc(NC(=O)Nc3cccc(C(F)(F)F)c3)ccc21`, -5.1% (inactive).
The result for `COc1c(C)cc(C(=O)C2CCCN(S(=O)(=O)c3c(C)noc3C)C2)cc1C` (stereo not drawn) reads 48.6% (active).
With `CCOc1ccc(C(=O)/C=C/c2ccc(OC)c(OC)c2)cc1`, the inhibition is 51.4% (inactive).
The result for `CC(C)NC(=O)CSc1nc(N)c(-c2ccccc2)c(=O)[nH]1` reads 7.6% (inactive).
As for `Cc1cccc(N2CCN(c3ccc4cc(S(=O)(=O)N5CCCCC5)ccc4n3)CC2)c1C`, the figure is 25.6% (inactive); as for `O=[N+]([O-])c1ccc(-c2c(O)c3ccccc3c3nc4ccccc4nc23)cc1`, 87.7% (active).
As for `O=[N+]([O-])c1cc([N+](=O)[O-])c(Oc2ccc(Cl)c3cccnc23)cc1NN1CCCCC1`, the figure is 44.7% (active); as for `O=C(NCc1nnc(SCC(=O)N2CCCC2)o1)c1ccccc1`, -0.1% (inactive).
Consider `Cc1cccc(C)c1NC(=O)CCCN1C(=O)C(c2ccccc2)Oc2cccnc21` (stereo not drawn), for which the inhibition was -12.2% (inactive).
As for `Cc1ccsc1/C=N/N=C/c1sccc1C`, the figure is 76.7% (active).
In the case of `COc1ccc(OC)c(NC(=O)CSc2nncc3ccc(OC)c(OC)c23)c1`, the inhibition was 1% (inactive).
As for `Cc1cc(C(=O)COC(=O)c2ccco2)c(C)n1Cc1ccco1`, the figure is 45.8% (active).
As for `O=C(Nc1ccc(Cl)cc1)Nc1cccnc1`, the figure is -14.9% (inactive); as for `O=C1NC(=O)/C(=C\c2ccc(O)cc2O)S1`, -22.3% (inactive); as for `C=C1CCC[C@]2(C)C[C@H]3OC(=O)C(CN4CCCCC4CO)[C@H]3CC12` (stereo partly drawn), 80.3% (active).
Consider `CCOC(=O)c1c(C)[nH]c2c1-c1ccccc1C(=O)C2=O`, for which the inhibition was 106% (active).
For `O=C(O)c1ccccc1-n1cccc1C(=O)O`, the inhibition is -9.5% (inactive).
As for `COc1cccc(/C=N/N(C)C2=NS(=O)(=O)c3ccccc32)c1O`, the figure is -15.4% (inactive); as for `CCCn1c(=N)n(CC(O)c2ccco2)c2ccccc21` (stereo not drawn), 1.5% (inactive); as for `CCn1cc(C(=O)NCc2ccccc2)c(=O)c2cc(F)c(N3CCN(C(=O)c4ccco4)CC3)cc21`, 46.3% (inactive).
As for `Cc1ccc(C2C(/C=C3/SC(=S)NC3=O)=C(c3cccs3)Oc3ccccc32)cc1` (stereo not drawn), the figure is 88% (active).
For `CCN(c1ccccc1)S(=O)(=O)c1ccc2c(c1)CC(C)N2C(=O)C1CC1` (stereo not drawn), the inhibition was -12.9% (inactive).
For the molecule `COC(=O)N/N=C/c1ccc([N+](=O)[O-])s1`, the inhibition was -14.7% (inactive).
The result for `CCOCCCNC(=S)NNC(=O)CCn1nc(C)c(Br)c1C` reads -19.5% (inactive); that for `O=C(CN1CCOCC1)OCCCc1ccccc1`, -23.1% (inactive); that for `Cn1c(CNC(=O)CCNC(=O)c2cccc(F)c2)cc(=O)n(C)c1=O`, -2.9% (inactive).
Turning to `O=[N+]([O-])c1ccc(NCc2ccc3c(c2)OCO3)cc1`, the inhibition was 88.5% (active).
The result for `COc1ccc(NC(=O)Cc2nnc(SCC(=O)NC3CCCCC3C)n2C)cc1` (stereo not drawn) reads 17.2% (inactive); that for `COc1ccc(OCCC(=O)OCC(=O)NC(=O)NC(C)C)cc1`, -3.2% (inactive).
With `O=C(CCCCl)Nc1c2c(nn1-c1ccccc1)CSC2`, the inhibition was -34.6% (inactive).
On to `CC1CN=C(N(C(=O)Nc2ccccc2)c2ccc(F)cc2)S1` (stereo not drawn), for which the inhibition is 1.6% (inactive).
On to `Cc1ccc(C(=O)N2CCN(c3ccccc3)CC2)cc1S(=O)(=O)N1CCCC1`, for which the inhibition is 3.9% (inactive).
The result for `C/C(=C\c1ccccc1)C(=O)Nc1cc(C)on1` reads -6.1% (inactive); that for `COc1ccc(C(C(=O)NC2CCCCC2)N(C(=O)c2snc(C(N)=O)c2N)c2ccc(OC)cc2OC)cc1` (stereo not drawn), -7.1% (inactive).
The result for `COc1ccc(-n2c(Cc3cccn3C)nnc2SCC(=O)Nc2ccccc2C)cc1` reads 57% (active); that for `CCCNC(=O)c1onc(CSc2nc3ccccc3[nH]2)c1C(=O)NCCC`, 11.1% (inactive).
As for `COc1cc(N/C(=N/S(=O)(=O)c2ccccc2)c2ccccc2)ncn1`, the figure is 48.5% (active); as for `Cc1ccccc1C1c2[nH]c3ccccc3c2CCN1CCCn1cccn1` (stereo not drawn), 53.6% (active).
Consider `Cc1nn(C(C)(C)C)c(OC(=O)c2ccc(Br)o2)c1Sc1ccccc1`, for which the inhibition was 19.3% (inactive).
As for `CC(=O)N1CCOc2cc(S(=O)(=O)N3CCN(c4ccccc4)CC3)c(Cl)cc21`, the figure is -30.8% (inactive); as for `CNC(=O)COC(=O)[C@@H](Nc1ccc(S(=O)(=O)N2CCOCC2)cc1[N+](=O)[O-])C(C)C`, -8.1% (inactive).
With `Cc1ccccc1C(=O)OCc1cnc(Cl)s1`, the inhibition was -8.8% (inactive).
As for `CN1CCN(C(=S)c2cn(Cc3ccccc3F)c3ccccc23)CC1`, the inhibition was -13.6% (inactive).
In the case of `Cc1cc(C)c(C#N)c(SCC(=O)c2ccccc2)n1`, the inhibition is -26.8% (inactive).
The result for `COc1ccc(-c2cc(-c3ccccc3)nc(SC(C)C(=O)O)c2C#N)cc1` (stereo not drawn) reads -21.4% (inactive).
Turning to `CCOC(=O)N/N=C/c1c(C)nn(-c2ccccc2Cl)c1Cl`, the inhibition was -46.5% (inactive).
The result for `O=C(NC1CC2CCC(C1)N2Cc1ccco1)c1ccccc1` (stereo not drawn) reads -29.6% (inactive).
Turning to `O=C(c1ccccc1)c1c[nH]c2ccccc12`, the inhibition is -14.2% (inactive).
Turning to `N#C/C(=C(/O)c1ccc(F)cc1)c1nc2ccccc2s1`, the inhibition is 61.2% (active).
As for `N#CC(Cc1cccc(CC(C#N)(c2ccccc2)c2ccccc2)c1)(c1ccccc1)c1ccccc1`, the figure is 4.8% (inactive).
The result for `Cc1ccc2nc(N3CCN(c4cccc(C)c4C)CC3)c3nnnn3c2c1` reads 6.9% (inactive).
As for `CCC(CC)C(=O)N1c2ccc(F)cc2CCC1C` (stereo not drawn), the figure is 8% (inactive); as for `N=C(N)N=Nc1c(O)[nH]c2ccc(Br)cc12`, -31.8% (inactive); as for `O=C(CC1C(=O)N(c2ccccc2)C(=O)N1C1CCCCC1)Nc1ccccc1` (stereo not drawn), 11.7% (inactive).
In the case of `CCc1nc(CN2CCN(c3ccc(C(F)(F)F)cn3)CC2)c(C)[nH]1`, the inhibition was -4.8% (inactive).
For the molecule `Clc1cncc(Cl)c1N/N=C/c1ccncc1`, the inhibition is 75.3% (active).
On to `O=C(CSC1=NC(=O)C(Cc2ccccc2)C(=O)N1)NC1CCCCC1` (stereo not drawn), for which the inhibition was -8.3% (inactive).
As for `O=C(NCc1ccccn1)c1cccc(NS(=O)(=O)c2cccc(F)c2)c1`, the inhibition is -15.2% (inactive).
As for `O=C(O)CSCC(=O)N1N=C2/C(=C/c3ccccc3)CCCC2C1c1ccccc1` (stereo not drawn), the figure is -13.2% (inactive); as for `FC(F)(F)c1cc(-c2ccccc2)nc(N2CCCCCC2)n1`, 37.9% (active).
The result for `Cc1ccc(Nc2nnc(-c3ccc4c(c3)OCO4)o2)c(C)c1` reads -19.5% (inactive).
As for `O=C(NCCc1ccccc1)C1CCC(=O)N1CCc1ccccc1` (stereo not drawn), the figure is 2% (inactive); as for `CNC(=S)Nc1cccc2[nH]ncc12`, -6.5% (inactive); as for `COc1ccc(NC(=O)C2=C(C)NC(=S)NC2c2ccc(O)c(OC)c2)cc1` (stereo not drawn), -36.2% (inactive).
As for `O=C(COC(=O)c1ccco1)NC1CCCC1`, the inhibition was -23.8% (inactive).
As for `C=CCNCCCCOc1cccc(Br)c1`, the figure is 11.4% (inactive).
On to `O=C(O)c1ccc(C=C(c2nc3ccccc3s2)c2nc3ccccc3s2)cc1`, for which the inhibition was 63.5% (active).
As for `COc1ccc(-c2cc(CNC(=O)CCl)on2)cc1`, the figure is 54.5% (inactive); as for `COc1ccc2c(c1)c1ccc3c(c1n2C)C(=O)C=CC3=O`, 0.4% (inactive).
As for `COc1ccc(C(=O)Nn2c(SCC(=O)NCc3ccco3)nc3ccccc3c2=O)cc1`, the figure is -0.3% (inactive).
The result for `O=C(CCCN1C(=O)/C(=C/c2cccs2)SC1=S)Nc1cccc(C(=O)O)c1` reads -20.6% (inactive); that for `Cc1ccc(C(=O)/C=C/c2cc(Br)cc(Br)c2O)o1`, 89.5% (active); that for `Oc1[nH]c2ccc(Br)cc2c1N=NC(=S)Nc1ccc(F)cc1`, -7.9% (inactive).
As to `CC(=O)Nc1ccc(NC(=O)c2ccc(CN3CCc4ccccc4C3)cc2)cc1`, the inhibition is 21.2% (inactive).
For the molecule `CC(C)CCNC(=O)c1ccc2c(SCC(=O)O)c3c(nc2c1)CCCC3`, the inhibition is -29.5% (inactive).
As for `CC(C)[N+]1=C2C=CC=CC=C2SC12C([N+](=O)[O-])=CC(=[N+]([O-])[O-])C=C2[N+](=O)[O-]` (stereo not drawn), the inhibition was -8.1% (inactive).
As for `C[C@@H]1CC[C@@]2(O[C@H](CCO)C[C@@H](O)[C@@H]2O)O1`, the figure is -47.3% (inactive); as for `Cc1csc(CNC(=O)c2ccc(OC3CCN(CCc4ccccc4)CC3)cc2)n1`, -16.3% (inactive); as for `Cc1cccc(OCC(=O)Nc2nc3ccc([N+](=O)[O-])cc3s2)c1`, 55.9% (inactive).
As for `CCOC(=O)c1sc(-c2ccc(F)cc2)cc1N`, the figure is -18.5% (inactive); as for `Fc1ccc(NC(=S)NCc2cccnc2)cc1`, -21.1% (inactive); as for `CCn1c(Cc2ccccc2)nnc1SCC(=O)Nc1cc(C)on1`, 5% (inactive).
Regarding `CCn1cc(CNC(=O)c2ccc(OC3CCN(Cc4ccccn4)CC3)cc2)cn1`, the inhibition was -0.8% (inactive).
